Compounds without any hit were thinned out: in the full panel of roughly 79,000, 15% have a hit. Rule as the data show it: active = growth inhibition above about 70%; inactive = the rest.
Assays:
[1] = NCI Yeast Anticancer Drug Screen. Data for the rad50 strain (AID 155);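 also: 0% = growth of vehicle-only cultures of the same strain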; conditions: S. cerevisiae rad50 strain growth inhibition, stronger effect = higher value; at 50.0 µM unless noted
Outline: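 Readout: growth inhibition relative to vehicle-treated cultures. Compound exposure was carried out in a genetically defined yeast strain deficient in DNA damage repair.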

[2] = NCI Yeast Anticancer Drug Screen. Data for the mec2-1 strain (AID 157); conditions: S. cerevisiae mec2-1 strain, stronger effect = higher value; at 50.0 µM unless noted
Outline: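 Test agents were screened against the mec2-1 yeast strain, with defined DNA repair or cell cycle alteration. Growth was scored as inhibition against vehicle-only controls.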

[3] = NCI Yeast Anticancer Drug Screen. Data for the sgs1 mgt1 strain (AID 161);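 also: 0% = growth of cultures given vehicle only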; conditions: S. cerevisiae sgs1 mgt1 strain, stronger effect = higher value; at 50.0 µM unless noted
Outline: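 Test agents were incubated with a DNA-repair-mutant yeast strain. Growth was then read and compared against vehicle-treated controls.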

[4] = NCI Yeast Anticancer Drug Screen. Data for the cln2 rad14 strain (AID 165);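 also: 0% = growth equal to vehicle treated cultures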; conditions: S. cerevisiae cln2 rad14 strain, stronger effect = higher value; at 50.0 µM unless noted
Outline: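 Growth of compound-exposed yeast (cln2 rad14 genotype) measured and expressed as inhibition relative to vehicle.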

[5] = NCI Yeast Anticancer Drug Screen. Data for the bub3 strain (AID 167); conditions: S. cerevisiae bub3 mutant strain, stronger effect = higher value; at 50.0 µM unless noted
Outline: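 Readout: yeast growth inhibition, expressed relative to vehicle-only wells. The test organism is a mutant strain from a panel with lesions in DNA repair or checkpoint genes.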

[6] = NCI Yeast Anticancer Drug Screen. Data for the mlh1 rad18 strain (AID 175); conditions: S. cerevisiae mlh1 rad18 strain growth inhibition, stronger effect = higher value; at 50.0 µM unless noted
Outline: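 In this whole-cell yeast screen, a strain with altered DNA damage repair is challenged with compound, and its growth is measured against matched vehicle-treated controls.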

Measured: growth inhibition

CC1CCC2COC(=O)CCC2(C)C1C (stereo unspecified)
inactive: [1] 5.95% | [2] 0.7% | [3] -9.75% | [4] -40.9% | [5] -17.4% | [6] -22.9%

CC(C)NC(=O)c1ccc(Cl)cc1Cl
inactive: [1] 26.9% | [2] 27.9% | [3] 15.6% | [4] 10.9% | [5] 3.7% | [6] 12%

Cn1c2ccc3cc2c(=S)c2cc(ccc21)OCCOCCOCCOCCOCCO3
inactive: [1] 32.1% | [2] -16% | [3] 0.65% | [4] -17% | [5] -13.3% | [6] 9.85%

NC1CC(=O)c2ccccc21 (stereo unspecified)
inactive: [1] 15.2% | [2] 4.8% | [3] -5% | [4] 8.95% | [5] 2.75% | [6] -37.6%

CC(=O)Nc1cc(C)cc(CO)c1C
inactive: [1] 13.6% | [2] -3.05% | [3] -10.1% | [4] -23.6% | [5] -1.15% | [6] -26.6%

Cc1cc(Cl)c(OCC(=O)O)cc1C
inactive: [1] -8.2% | [2] -9.45% | [3] -9.25% | [4] -8.3% | [5] -14.6% | [6] -1.9%

Cn1cnc([N+](=O)[O-])c1Sc1ncc[nH]1
inactive: [1] 1.3% | [2] 3.1% | [3] -3.05% | [4] 16.4% | [5] 9.7% | [6] 2.8%

C[N+](C)(C)c1ccc2[nH]c3ccccc3c2c1
inactive: [1] 8.7% | [2] -11.2% | [3] 8.25% | [4] -27.8% | [5] -6.5% | [6] 7.55%

O=C(O)CCc1[nH]c(I)nc1I
inactive: [1] 17.1% | [2] 14.3% | [3] 5.3% | [4] -0.7% | [5] -7.45% | [6] 29.5%

CCn1c2ccccc2c2cc(N=Nc3ccc4c(c3)c3ccccc3n4CC)ccc21
inactive: [1] 44.5% | [2] 14.7% | [3] 19.9% | [4] 41.2% | [5] 45.2% | [6] 35.5%

CC(C)(C)C(C)(C)SSC(C)(C)C(C)(C)C
inactive: [1] 6.05% | [2] 12.4% | [3] 18.8% | [4] 7.4% | [5] 15.7% | [6] 25.5%

CC(C)(C)C(=O)/C(=C/C(=O)O)C(C)(C)C
inactive: [1] -0.1% | [2] 10.7% | [3] 1.25% | [4] 7.6% | [5] -0.9% | [6] -0.95%

Cc1cc(C(=O)c2ccccc2)on1
inactive: [1] 4.05% | [2] -22.6% | [3] -11.9% | [4] -36.1% | [5] 7.7% | [6] 4.55%

O=C(C(/C=N/C(=S)NC1C(=O)Nc2ccccc21)=C(/O)c1ccccc1)c1ccccc1 (stereo unspecified)
inactive: [1] 9.6% | [2] -0.85% | [3] 16.9% | [4] 27.5% | [5] 21.7% | [6] -9.4%

Cc1cc[nH]c(=O)c1[N+](=O)[O-]
inactive: [1] -12.3% | [2] -10.8% | [3] -2.85% | [4] -25.7% | [5] -9.65% | [6] 2.65%

COC1/C=C/OC2(C)Oc3c(C)c(O)c4c(c3C2=O)C(N)=C(NC2CC2)C(=NC(=O)/C(C)=C\C=C\C(C)C(O)C(C)C(O)C(C)C(OC(C)=O)C1C)C4=O (stereo unspecified)
inactive: [1] 15.7% | [2] 32.7% | [3] 41.2% | [4] 49% | [5] 31.9% | [6] 33.1%

CC1CCC2C(=O)OC(=O)C2C1 (stereo unspecified)
inactive: [1] 6.2% | [2] -10.2% | [3] 11.6% | [4] 23.6% | [5] 18.4% | [6] 4.7%

CC(=O)N(C(C)=O)N1C(=O)CSC1=S
inactive: [1] -11.1% | [2] -35% | [3] -21.8% | [4] -3.4% | [5] 17.4% | [6] -7.2%

Cc1cc(C)nc(NS(=O)(=O)c2ccc(NC(=O)c3cccc4c(Nc5ccc(S(=O)(=O)Nc6nc(C)cc(C)n6)cc5)c5ccc(Cl)cc5nc34)cc2)n1
inactive: [1] 27.4% | [2] 35.7% | [3] 24.3% | [4] 33% | [5] 19.6% | [6] 30.7%

COc1ccc(/C(C)=C\C(=O)O)cc1
inactive: [1] -1.95% | [2] -3.2% | [3] -9.55% | [4] -43.2% | [5] -40% | [6] 7.15%

CCOc1ccc(N=Cc2ccc3cc(C)ccc3n2)cc1
inactive: [1] -9.95% | [2] -9.65% | [3] -2.4% | [4] 12.2% | [5] -1.8% | [6] -19.9%

From PubChem BioAssay (NCI)
